Structures are written as SMILES. Where “and” joins values, the source holds several entries; their conditions need not be identical. Identical values can stand only once. Hit rate of the full screen: of about 16,000 compounds, about 4,000 (25%) were called active. About 26% were inconclusive and are not listed. The list is a sample of the results. Unmarked numbers belong to inactive results. Calls come from the whole dose curve; as a rule, active = well fitted curve in the direction sought with a large enough effect; inconclusive = small, poorly fitted or top-dose-only effect, or effect the other way; inactive = no such curve, though single readings can be large or run the other way.
% is set by controls: 0 for no effect and ±100 for the full control effect.

In the experiment the target is Cytochrome P450 2C9 (Homo sapiens) (UniProt P11712). In words: Cytochrome panel assay with activity outcomes. The conditions noted are these: recombinant CYP, pro-luciferin dealkylation, luminescence, p450-cyp2c9; series mostly up to 57.1 µM.
Cytochrome P450 2C9 (Homo sapiens), sequence (P11712 whole entry, looked up): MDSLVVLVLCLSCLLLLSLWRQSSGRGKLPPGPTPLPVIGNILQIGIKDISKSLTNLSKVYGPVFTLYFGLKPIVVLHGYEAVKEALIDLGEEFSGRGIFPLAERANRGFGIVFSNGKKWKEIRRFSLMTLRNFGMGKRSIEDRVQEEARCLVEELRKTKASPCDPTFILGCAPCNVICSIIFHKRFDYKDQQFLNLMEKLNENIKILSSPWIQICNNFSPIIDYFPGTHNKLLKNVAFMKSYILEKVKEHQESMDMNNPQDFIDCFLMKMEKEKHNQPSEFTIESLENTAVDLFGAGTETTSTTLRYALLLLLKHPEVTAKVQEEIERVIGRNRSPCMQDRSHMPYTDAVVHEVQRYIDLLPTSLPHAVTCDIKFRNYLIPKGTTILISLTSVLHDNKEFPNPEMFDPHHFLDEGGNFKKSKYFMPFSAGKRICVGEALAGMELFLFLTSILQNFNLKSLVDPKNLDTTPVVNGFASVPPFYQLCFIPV
What is called AC50 is the concentration at which the activity in the assay is half-maximal. Turning to `CO[C@H]1COC(=O)C/C=C\[C@H](C)[C@@H](OC)COC(=O)[C@@H](C)COC(=O)C/C=C\[C@@H]1C`, the AC50 is 2.51 µM (active). Turning to `CO[C@H]1COC(=O)C/C=C\[C@@H](C)COC(=O)[C@@H](C)NC(=O)C/C=C\[C@@H]1C`, the activity, negative = inhibition is -12.1% [at 11.4 µM]. Consider `O=C1C2=C(NC(=S)NC2c2ccc(Cl)cc2)NC(c2ccc(Cl)cc2)N1c1ccc(Cl)cc1` (stereo not drawn), for which the AC50 was 11.2 µM (active). For `Cc1cnc(CNc2ncncc2-c2ccccc2C#N)cn1`, the activity, negative = inhibition is -5.28% [at 2.29 µM].

On to `COc1cccc(-c2cc(NCc3ccccc3)ncn2)c1`, for which the activity, negative = inhibition is -1.27% [at 2.29 µM]. As for `CNC(=O)[C@@H]1O[C@@H](n2cnc3c(NCc4ccc(N)cc4)ncnc32)[C@@H](O)[C@H]1O`, the AC50 result was “inactive”. Still for that read-out and setting: under `CCOc1ccc(C(=O)NC(=S)N(Cc2ccccc2)Cc2ccccc2)cc1` stands 10 µM (active). For `CCCC[C@@H]1C[C@H]1C(NC(=O)c1cccnc1)c1ccc(-c2ccccc2)cc1` (stereo partly drawn), the AC50 was 5.01 µM (active). Consider `N#CC(c1ccccn1)(c1ncc(C(F)(F)F)cc1Cl)N1CCOCC1` (stereo not drawn), for which the AC50 result is “inactive”. Still for that read-out and setting: under `CCC/C=C(\CCC)C(NS(=O)(=O)c1ccccc1)c1ccc(C(F)(F)F)cc1` (stereo not drawn) stands 10 µM (active); under `O=S1(=O)C=C(Oc2ccc3ccccc3c2)c2ccccc21`, 3.98 µM (active). Turning to `CCCN1C(=O)/C(=C/c2ccc(C)s2)SC1=Nc1ccc(OC)cc1`, the AC50 was 7.94 µM (active). In the case of `CCCC[P+](CCCC)(CCCC)Cc1ccc(NC(=O)[C@@H](Cc2ccc3ccccc3c2)NC(=NC2CCCCC2)NC2CCCCC2)cc1`, the AC50 result is “inactive”. Still for that read-out and setting: under `O=S(=O)(N/N=C\C=C\c1ccccc1)c1ccc(Br)cc1` stands 0.501 µM (active). Turning to `O=C(c1cc(C(F)(F)F)cc(C(F)(F)F)c1)N1CCC2(CC1)CN(c1ccncc1)C2`, the AC50 is 3.98 µM (active). Consider `C[C@](O)(c1ccccc1)c1nccc2ccccc12`, for which the activity, negative = inhibition is -17.3% [at 11.4 µM]. With `O=C1C[C@@H](O)[C@@H](O)[C@H]2[C@@H]3C(=O)N(Cc4ccccc4)C(=O)[C@@H]3CC[C@H]12`, the activity, negative = inhibition is -2.13% [at 11.4 µM]. For `CC(=O)Nc1ccc(NC(=O)CC2Nc3cccc4cccc(c34)NC2=O)cc1` (stereo not drawn), the AC50 was 5.01 µM (active). Still for that read-out and setting: under `COc1ccc(Oc2nc3ccccc3nc2C(F)(F)F)cc1` stands 7.94 µM (active); under `CC1(C)CCC=[N+]1[O-]`, “inactive”. Still for that read-out and setting: under `CN1[C@@H]2CC[C@H]1CC(OC(c1ccccc1)c1ccccc1)C2` (stereo partly drawn) stands “inactive”; under `O=C(O)c1nn(-c2ccccc2)nc1-c1nn(-c2ccccc2)nc1C(=O)O`, “inactive”; under `COc1cc(C=O)ccc1OCCOCCOc1ccccc1Cl`, 12.6 µM (active). Still for that read-out and setting: under `CCS(=O)(=O)N1CCC(C(=O)NCc2ccco2)CC1` stands “inactive”; under `Cc1ccccc1NS(=O)(=O)c1cc(C(=O)Nc2cccc(N(C)S(C)(=O)=O)c2)ccc1C`, 0.794 µM (active); under `COc1ccccc1C(c1nnnn1C(C)(C)C)N1CCCc2ccccc21` (stereo not drawn), 3.98 µM (active). Regarding `c1nc(NC2CCNCC2)c2cc(-c3ccc4c(c3)OCO4)ccc2n1`, the activity, negative = inhibition is 28.6% [at 2.29 µM]. Still for that read-out and setting: under `O[C@@H](COc1cccc2ccccc12)CN1CCOCC1` stands 5.45% [at 11.4 µM]; under `COc1ccc2[nH]cc(CCNc3ncncc3-c3cccnc3)c2c1`, 0.571% [at 2.29 µM]. On the same count and under the same terms, under `COc1cccc(-c2ccc3ncnc(NC4CCNCC4)c3c2)c1` stands 19.4% [at 2.29 µM].

Take `COCCn1c(=O)c(-c2ccc(Cl)cc2)nc2cnc(Nc3ccccc3)nc21`: the AC50 result was “inactive”. In the case of `CC1(C)CCC(NC(=O)[C@H](N)CCC(=O)O)CC1`, the AC50 result is “inactive”. `CN1CCN(c2nc3cc(C(F)(F)F)ccc3n3cccc23)CC1`: the AC50 result is “inactive”. The same measure, in the same setting: under `Cn1c(COc2nnc(-c3ccc(Cl)cc3)c3ccccc23)nc2ccccc21` stands 3.98 µM (active). The same measure, in the same setting: under `CCOC(=O)C(C)Sc1ncc(OC)c(Sc2ccc(Cl)cc2)n1` (stereo not drawn) stands 2.51 µM (active); under `C[C@@H](CCc1ccccc1)NC[C@H](O)c1ccc(O)c(C(N)=O)c1`, “inactive”. On to `Cc1cc2c(cc1C)NC(c1nc3ccccc3[nH]1)C1=C(CC(C)(C)CC1=O)N2` (stereo not drawn), for which the AC50 result is “inactive”. With `CC(C)N1CCN(c2ccncc2S(=O)(=O)N2CCCCC2)CC1`, the activity, negative = inhibition is -8.32% [at 11.4 µM].

As for `COc1ccccc1-c1nc(N(C)C)c2ccccc2n1`, the activity, negative = inhibition is -2.29% [at 2.29 µM]. Consider `O=C(O)[C@@H]1[C@@H]2C[C@H]3c4[nH]c5ccccc5c4CCN3C[C@@H]2CC[C@@H]1O`, for which the activity, negative = inhibition was 13.2% [at 25.6 µM]. In the case of `CN(C(=O)C(Cl)Cl)c1ccc(OC(=O)c2ccco2)cc1`, the AC50 entry is “inactive”. With `C[C@@H](C(=O)Nc1ccc2ccccc2c1)[C@@H]1C[C@@]1(C)[C@@H](NC(=O)c1cnccn1)c1ccccc1`, the AC50 was 0.0631 µM (active). Consider `CO[C@H]1COC(=O)C/C=C\[C@H](C)[C@H](OC)COC(=O)[C@@H](C)COC(=O)C/C=C\[C@@H]1C`, for which the activity, negative = inhibition was -5.38% [at 11.4 µM] and 5.78% [at 11.4 µM].

Take `OCCNc1nc(NCCC2=CCCCC2)nc(N2CCOCC2)n1`: the AC50 is 14.1 µM (active). Same read-out and setting: under `C[C@@H](C(=O)Nc1ccc2ccccc2c1)[C@@H]1C[C@@]1(C)[C@@H](NC(=O)OCc1ccccc1)c1ccccc1` stands “inactive”; under `CCOC(=O)CSc1ncc(OC)c(Sc2ccc(Cl)cc2)n1`, 0.891 µM (active). On the same count and under the same terms, under `CCN(CC)CCOC(=O)C1(C2CCCCC2)CCCCC1` stands “inactive”; under `COCCn1c(=O)c(C)nc2cnc(N3CCNCC3)nc21`, “inactive”. Regarding `O=C(N/N=C\c1cn(-c2ccccc2)nc1-c1ccccc1)c1ccc(Br)o1`, the AC50 is 1.58 µM (active). Take `COCOc1ccc(Br)cc1C(=O)[C@H]1O[C@H]1c1cccc(OC)c1`: the activity, negative = inhibition was 8.38% [at 11.4 µM]. Regarding `CCOC(=O)CSc1cc(CS(=O)c2ccc(Cl)cc2)nc(-c2ccccc2)n1` (stereo not drawn), the AC50 is 1.26 µM (active). Still for that read-out and setting: under `O=C(Cc1ccccc1[N+](=O)[O-])NCCSCc1c(F)cccc1Cl` stands “inactive”. The same measure, in the same setting: under `Cc1cc(NC(=O)CSc2nc3ccsc3c(=O)n2CCCCC(=O)O)no1` stands “inactive”. In the case of `CCCC(=O)N1CCN(c2ccc(NC(=O)c3ccc(OCC)c([N+](=O)[O-])c3)cc2)CC1`, the AC50 result was “inactive”. With `C[C@@H](C(=O)O)/C(=C/c1ccc2c(c1)OCO2)C(=O)O`, the AC50 was 2.51 µM (active).

Regarding `CO[C@H]1COC(=O)[C@@H](Cc2ccccc2)NC(=O)[C@@H](C)COC(=O)CCC[C@@H]1C`, the activity, negative = inhibition was 18.6% [at 11.4 µM]. As to `COc1ccccc1CN1CCC2(CC1)CCN(C(C)=O)CC2`, the AC50 result is “inactive”. With `CCCCOc1ccc(CNn2c(C)nc3ccccc3c2=O)cc1`, the AC50 is 4.47 µM (active). On the same count and under the same terms, under `CCCCCCCCC(=O)N/N=C/c1ccccn1` stands “inactive”; under `COc1cccc(Nc2ncc3nc(-c4cc(F)cc(F)c4)c(=O)n(CCC#N)c3n2)c1`, “inactive”. In the case of `CO/N=C\[C@@H](C)[C@H](OCc1ccccc1)C(C)C`, the activity, negative = inhibition was -6.92% [at 11.4 µM].

Regarding `O=C(N/N=C/c1ccncc1)c1cc([N+](=O)[O-])cc([N+](=O)[O-])c1O`, the AC50 was 0.0631 µM (active). On to `Cc1cc(C(=O)Nc2c(C)n(C)n(-c3ccccc3)c2=O)c2ccccc2n1`, for which the AC50 entry was “inactive”.

For the compound `Nc1cc(=O)[nH]c(N)n1`, the AC50 result was “inactive”. On the same count and under the same terms, under `NC[C@@H]1O[C@H](c2ccccc2)Cc2c1ccc(O)c2O` stands 6.31 µM (active).

Regarding `O=C(CSc1ccc(Cl)cc1)Nc1cccc(-c2nc3ncccc3o2)c1`, the AC50 was 3.16 µM (active). As for `O=C(O)c1ccccc1-c1ccccc1C(=O)Nc1ccc2c(c1)Cc1cc(F)ccc1-2`, the AC50 was 2.51 µM (active). Still for that read-out and setting: under `COC(=O)C1CC1C(NC(=O)[C@@H]1CCCN1)c1ccccc1` (stereo partly drawn) stands “inactive”; under `CN(C)c1ncc2nc(-c3cccs3)c(=O)n(Cc3cccs3)c2n1`, “inactive”. As for `Cc1cc(Br)ccc1NC(=O)CCSc1ccccc1`, the AC50 was 8.91 µM (active). The same measure, in the same setting: under `CC(=O)N[C@@H](C(=O)O)C(C)(C)SN=O` stands “inactive”. Same read-out and setting: under `COc1ccc(F)cc1S(=O)(=O)NC(Cc1ccccc1)C(N)=O` (stereo not drawn) stands “inactive”; under `Cc1ccc(NC(=O)CCN2C(=O)c3ccncc3C2=O)cc1`, 14.1 µM (active). Regarding `Clc1ccc2c(NCCNC3CCCCC3)ccnc2c1`, the activity, negative = inhibition is -4.74% [at 11.4 µM]. Take `CS(=O)(=O)Nc1cccc(-c2nccc(Nc3ccc(F)cc3)n2)c1`: the activity, negative = inhibition was 18.7% [at 2.29 µM]. Regarding `COC(=O)c1sccc1NC(=O)c1cc(-c2cc(C)ccc2C)nc2ccccc12`, the AC50 entry was “inactive”. Still for that read-out and setting: under `O=C(Nc1ccnc(-c2cccnc2)n1)c1cccc(Cl)c1Cl` stands 3.98 µM (active).

As to `O[C@@](CCN1CCCCC1)(c1ccccc1)C1CCCCC1`, the AC50 entry was “inactive”. Regarding `CCN=C1NN=C(c2ccc(C)cc2)CS1`, the AC50 was 6.31 µM (active). Consider `CNc1ncncc1-c1ccccc1OC`, for which the activity, negative = inhibition was 6.03% [at 2.29 µM]. Turning to `COc1ccccc1-c1ccc2ncnc(N3CCN(C)CC3)c2c1`, the activity, negative = inhibition is 1.65% [at 2.29 µM]. The same measure, in the same setting: under `O=C(O)CN(CCN(CC(=O)O)CC(=O)O)CC(=O)O.[Cu]` stands 4.98% [at 11.4 µM]. Turning to `O=C(O)CCCc1ccc2ccc3ccccc3c2c1`, the activity, negative = inhibition is 17.3% [at 11.4 µM]. On the same count and under the same terms, under `CS(=O)(=O)Nc1cccc(-c2cncnc2Nc2ccc(F)cc2)c1` stands -8.15% [at 2.29 µM].

As for `Cc1noc(C)c1-c1cncnc1NCCN1CCOCC1`, the activity, negative = inhibition is -15.1% [at 2.29 µM].

With `Clc1ccccc1-c1nc(N/N=C/c2cccnc2)c2ccccc2n1`, the AC50 is 2.24 µM (active). `CC(=O)NC1(c2cccc(F)c2)CCN(CC(=O)NC(C)C)CC1`: the AC50 result was “inactive”. On the same count and under the same terms, under `COc1ccc(-n2c(=O)c(C)nc3cnc(Oc4ccccc4)nc32)cc1` stands “inactive”.

The values above are taken from PubChem BioAssay AID1851 (National Center for Advancing Translational Sciences (NCATS), 2009).
